Compound activity: PubChem, National Center for Advancing Translational Sciences (NCATS)
SMN2 splice enh – increases expression of the SMN2 splice variant. Potency, µM (doses to about 46.1 µM), for the others: at the top dose activity change, positive = activation, hits mostly activators. HEK293 SMN2-luciferase splicing reporter, luminescence, 30-36 h. AID 1458. 210,000 tested, 2.8% active; also: % of control where 0% means no effect; nearly all actives have a fitted effect of over 55% in size
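qHTS luciferase splicing reporter: luminescence rises when SMN2 exon 7 is included in transfected HEK293 cells. Compound exposure lasted 30-36 h at 37C, with 4.5 mM final sodium butyrate as control, followed by a ONE-Glo read.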
Luc counter – Kinase-Glo luciferase inhibition (counter-screen); 200,000 tested, 0.28% active; AID 1379; Q27757; Potency, µM (series often up to 38.3 µM), inactives show at the top dose activity change, negative = inhibition, actives largely listed as inhibitors; Kinase-Glo luciferase, ATP luminescence, 8 min; also: % is scaled to controls: 0 for no effect and ±100 for the full control effect; nearly all actives have a fitted effect of over 60% in size
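Luminescence was the read-out, taken after 8-minute incubation at ambient temperature. Luciferase turned over luciferin with 10 uM ATP in imidazole pH 7.2 buffer containing KCl, MgCl2, Tween 20 and BSA.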
NPC1 promoter act – activators of NPC1 promoter; Potency, µM (doses to about 9.22 µM), for inactives: at the highest dose activation, most hits filed as activators; 320,000 tested, 2.4% active; Huh7 NPC1 promoter luciferase reporter, 24 h; also: % of control where 0% means no effect; nearly all actives have a fitted effect of over 60% in size
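Stable NPC1-promoter luciferase Huh7 line; cpd (DMSO) 24 h, 37 °C, 5% CO2; Amplite luciferase reagent 10 min RT; luminescence readout. qHTS format.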
ELG1 genotoxic – induces genotoxicity in HEK293T cells with luciferase-tagged ELG1; HEK293T ELG1-luciferase reporter, luminescence, 16 h; Potency, µM (top dose mostly 46 µM), without a hit: at the top dose activity change, positive = activation, usual class: activators; 330,000 tested, 1.3% active; AID 504466; also: % of control where 0% means no effect; nearly all actives have a fitted effect of over 60% in size
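Cells (2,000/well) expressing the ELG1-luciferase fusion are dosed by pin tool and kept 16 hr at 37 °C, 5% CO2. Signal comes from ONE-Glo luciferase reagent after 30 min at room temperature.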
FLuc counter – firefly luciferase modulation, counter-screen for miR-21 project; P08659; 360,000 tested, 6.9% active; Potency, µM (series often up to 57.5 µM), inactives show top-dose activity change, negative = inhibition, hits mostly inhibitors; purified FLuc, Km substrates, luminescence inhibition;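 also: plate controls were vehicle for no effect and reference inhibitor for full effect; nearly all actives have a fitted effect of over 55% in size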
Target sequence (P08659 whole entry, looked up): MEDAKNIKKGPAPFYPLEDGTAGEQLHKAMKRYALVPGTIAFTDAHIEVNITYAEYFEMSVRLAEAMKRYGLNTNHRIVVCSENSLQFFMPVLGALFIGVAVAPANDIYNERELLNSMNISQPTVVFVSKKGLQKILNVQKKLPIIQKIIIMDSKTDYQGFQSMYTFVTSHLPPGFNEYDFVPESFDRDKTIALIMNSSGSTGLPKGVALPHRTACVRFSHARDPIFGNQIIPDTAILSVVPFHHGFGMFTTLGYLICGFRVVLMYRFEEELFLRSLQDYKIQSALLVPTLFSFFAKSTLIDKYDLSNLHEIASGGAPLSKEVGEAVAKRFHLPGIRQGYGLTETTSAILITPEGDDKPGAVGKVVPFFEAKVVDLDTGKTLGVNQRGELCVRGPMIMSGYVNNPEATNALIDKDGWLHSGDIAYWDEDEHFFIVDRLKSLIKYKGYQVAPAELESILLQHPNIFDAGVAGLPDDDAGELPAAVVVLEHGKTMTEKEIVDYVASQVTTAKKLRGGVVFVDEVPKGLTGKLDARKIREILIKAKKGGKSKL
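Purified P. pyralis luciferase (10nM final) with 10uM D-luciferin and 10uM ATP (Km levels) in 50mM Tris acetate pH 7.5, 10mM Mg acetate, 0.01% Tween-20, 0.05% BSA; qHTS 6-point titration, ~60 µM downward; luminescence read.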
Rab9 prom act – activates the Rab9 promoter; Huh7 Rab9 promoter-luciferase reporter, luminescence, 24 h; Potency, µM (top dose mostly 9.22 µM), for the others: at the top dose activation, negative = inhibition, usual class: activators; 320,000 tested, 2.8% active; also: % of control where 0% means no effect; nearly all actives have a fitted effect of over 60% in size
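Steps: seed 1500 Huh7 Rab9-luc cells per well, rest 2 h at 37 °C; add compound in DMSO; incubate 24 h; add luciferase reagent, 10 min ambient; read luminescence.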
The depositor's hits bear a star; ? = inconclusive; . = not tested or not shown; [ ] = dose if it differs, or a comment. Most compounds without a hit are left out; they make up all but 7.5% or so of the library. Calls follow the shape of the dose curve; as a rule, active = well fitted curve in the direction sought with a large enough effect; inconclusive = small, poorly fitted or top-dose-only effect, or another doubt; inactive = no such curve, though single readings can be large; an effect the other way counts as inactive or inconclusive. Potency is read from the fitted curve at half-maximal effect.

SMILES	SMN2 splice enh	Luc counter	NPC1 promoter act	ELG1 genotoxic	FLuc counter	Rab9 prom act
NC(=O)C1CCN(C(=O)C2CCN(S(=O)(=O)c3ccccc3)CC2)CC1	0.9%	-0.6%	7.7%	2.5%	-3.2%	-3.6%
O=C(NCCC1=CCCCC1)c1ccc(Cl)cc1	.	-13.3%	0.316µM*	?	1.35µM*	0.282µM*
O=C(O)C1(c2ccccc2)CCN(S(=O)(=O)c2cccc(Cl)c2)CC1	.	.	-3.5%	-4.4%	3.0%	-0.6%
CSc1ccccc1NC(=O)c1cnc2n(c1=O)CCS2	-7.9%	-1.3%	9.7%	3.6%	-12.1%	11.3%
Cc1ccc(SCC(=O)Nc2ccc(N3CCN(c4ccccc4)CC3)c(F)c2)cc1	-13.6%	4.1%	3.3%	1.3%	4.0%	-1.8%
Cc1nc2ccc(S(=O)(=O)NC(C(=O)NCc3ccc(Cl)cc3)C(C)C)cc2s1 (stereo not given)	-9.9%	.	.	.	1.3%	.
COc1ccc(-c2csc(CCN3N=C(C)CC3=O)n2)cc1	7.6%	-3.5%	-0.1%	12.9%	?	-1.0%
CN(C)C(=O)c1cc(C(=O)c2ccc(C(F)(F)F)cc2)c[nH]1	.	.	?	?	13.5µM*	?
COc1ccc(NC(=O)c2cnn(-c3ccccc3)c2C)cc1OC	.	.	2.82µM*	?	10.7µM*	?
COc1ccc(CNC(=O)c2cnc3sc(N4CCCCCC4)nn3c2=O)cc1	.	.	.	.	2.9%	.
COc1ccc(Cn2c(C(=O)O)c(CNCc3ccccc3F)c3ccc(OC)cc32)cc1	.	.	.	.	1.8%	.
CCOC(=O)C(C)Sc1ncc(-c2ccccc2)cn1 (stereo not given)	3.4%	-3.5%	5.1%	8.2%	21.3µM*	23.0%
Nc1cc(C(=O)OCC(=O)NNC(=O)c2cccs2)ccc1Cl	.	.	-3.4%	-1.9%	0.7%	-5.8%
Cc1[nH]c2ccccc2c1/C=N/NS(=O)(=O)c1ccccc1	-1.1%	0.1%	-1.6%	-2.4%	-10.3%	-2.4%
Cc1cc(N2CCOCC2)nc2ccc(NC(=O)CCC(=O)N3CCC(C)CC3)cc12	.	.	?	7.1%	12µM*	4.47µM*
NC(=O)C1CCN(C(=O)c2cc(-c3ccc(Cl)cc3)nc3ccccc23)CC1	.	.	.	-6.0%	.	.
CCN(CC)c1ccc(N=Nc2ncn[nH]2)cc1	12.6µM*	-4.9%	2.82µM*	?	12µM*	2.82µM*
CN(C(=O)COC(=O)CSc1ccc(C(N)=O)cc1[N+](=O)[O-])C1CCCCC1	.	.	-1.2%	-0.2%	?	0.2%
COc1ccc(OC)c(Nc2nc(-c3ccncc3)nc3ccccc23)c1	.	.	-24.2%	-2.9%	-0.9%	-14.0%
N/C(=N\N=C\c1ccc(O)c(O)c1)c1nonc1N	.	.	?	?	15.1µM*	?
Cc1cc(NCCCN2CCOCC2)n2ncc(-c3ccc(Cl)cc3)c2n1	24.3%	-3.9%	?	?	16.9µM*	?
CC(C)Cn1nc(NC(=O)c2cccs2)c2cc3ccccc3nc21	.	.	-3.8%	-7.7%	?	-0.9%
CCCCn1c(N)c(N(CC(C)C)C(=O)CCNC(=O)c2ccc(Br)cc2)c(=O)[nH]c1=O	.	.	-1.1%	3.0%	1.4%	-0.2%
Cc1ccc(N2CC(C(=O)Nc3ccc(S(=O)(=O)N4CCOCC4)cc3)CC2=O)cc1Cl (stereo not given)	.	.	0.1%	3.8%	4.4%	2.8%
COc1cc(NC(=O)c2cc3ccccc3o2)ccc1NC(=O)c1ccco1	.	.	-5.1%	-1.9%	-2.3%	-9.9%
SMILES	SMN2 splice enh	Luc counter	NPC1 promoter act	ELG1 genotoxic	FLuc counter	Rab9 prom act
Cc1cc(C(=O)CN2CCN(CC(=O)Nc3ccc(F)cc3)CC2)c(C)n1C1CC1	.	.	0.5%	0.6%	.	-5.1%
CCc1nnc(NC(=O)CSc2nc3c(cc2C#N)CCCC3)s1	5.62µM*	3.6%	0.891µM*	?	0.849µM*	0.501µM*
Cc1nc(-c2ccccc2)sc1-c1ccn[nH]1	7.94µM*	-3.2%	1.41µM*	2.59µM*	1.51µM*	2.82µM*
CCn1c(/C(C#N)=N/O)nc2ccccc21	-46.4%	-0.8%	0.1%	-3.6%	0.2%	0.7%
N#CC(C(=O)Nc1ccccc1)=C1Nc2ccccc2N1	-26.3%	-0.2%	-0.9%	4.6%	21.3µM*	18.6%
CCOC(=O)/C=C/COc1ccccc1[N+](=O)[O-]	23.8%	4.5%	15.3%	22.5%	15.1µM*	?
O=C(Nc1ccccc1C(=O)NC1CC1)c1ccccc1	.	.	-5.7%	2.4%	4.1%	-1.6%
c1ccc(Nc2ncnc3c2oc2ccccc23)cc1	-0.3%	0.7%	.	.	21.3µM*	.
Cc1ccc(C(=O)NC(=S)NCC(=O)c2ccccc2)cc1	25.1%	-4.3%	14.0%	4.8%	?	24.7%
COc1ccc(NC(=O)c2cc(-c3cccs3)on2)cc1	.	.	1.2%	16.4µM*	?	-3.1%
COc1cccc(C(=O)Nc2ccncc2)c1	.	-6.7%	-1.6%	-5.1%	-8.1%	2.9%
Cc1cc(C)c(-c2n[nH]c3c2C(c2ccccc2F)N(Cc2ccco2)C3=O)c(O)c1 (stereo not given)	-110.8%	.	.	.	-3.9%	.
Cc1ccc(OCCN2C(=O)c3ccccc3C2=O)c([N+](=O)[O-])c1	-25.2%	-4.0%	13.5%	7.1%	21.3µM*	25.9%
Cc1cc(C(=O)CN2C(=O)NC(C)(c3ccccc3)C2=O)c(C)n1CC1CCCO1 (stereo not given)	19.4%	2.2%	10.3%	1.0%	16.9µM*	1.5%
COc1ccc(/C=N/N=C/c2ccc(OC)c(O)c2)cc1O	0.4%	-4.2%	-0.6%	-1.3%	23.9µM*	2.8%
Cc1ccnc(NC(=O)c2ccc(Br)s2)c1	.	.	1.12µM*	?	2.69µM*	1.58µM*
CC(C)(C)c1ccc(C(=O)N2CCCC2)s1	.	.	-6.9%	?	15.1µM*	18.7%
[O-][n+]1c(/C=C/c2ccccc2)ccc2ccccc21	.	.	3.98µM*	6.51µM*	0.849µM*	2.82µM*
Cc1sc(=NC(=O)c2ccco2)n(C)c1-c1ccccc1	2.24µM*	-9.5%	0.891µM*	?	0.953µM*	1.26µM*
Cc1ccccc1NC(=O)c1ccc2c(c1)OCCO2	?	-5.2%	?	?	1.2%[2.3 µM]	?
O=C(CCN1C(=O)c2ccccc2C1=O)C1=NN[C@@H]2C(=O)N(c3cccc(Cl)c3)C(=O)[C@H]12	-3.0%	-0.1%	-3.1%	-2.1%	-12.2%	-2.1%
COc1ccc(CCNC(=O)Cn2ncc3c(C)n(Cc4ccccc4F)c(C)c3c2=O)cc1OC	4.0%	.	.	.	-9.7%	.
CCOC(=O)CSc1nnc(-c2ccc(OC)cc2)o1	-0.3%	.	.	.	16.9µM*	.
